Results on 46 molecules are retold here after PubChem BioAssay AID1851 (National Center for Advancing Translational Sciences (NCATS), 2009).

Several values for one entry are separate records, joined by “and”; a condition that tells them apart may be missing. Equal values may be shown once. Hit rate of the full screen: of about 16,000 compounds, about 4,000 (25%) were called active. About 26% were inconclusive and are not listed. The list is a sample of the results. A number with no mark means an inactive call. Calls come from the whole dose curve; as a rule, active = well fitted curve in the direction sought with a large enough effect; inconclusive = small, poorly fitted or top-dose-only effect, or effect the other way; inactive = no such curve, though single readings can be large or run the other way.
% is set by controls: 0 for no effect and ±100 for the full control effect.

The test deals with Cytochrome P450 2C9 (Homo sapiens) (UniProt P11712). Kind of test: Cytochrome panel assay with activity outcomes. The following applies: recombinant CYP, pro-luciferin dealkylation, luminescence, p450-cyp2c9; series mostly up to 57.1 µM; activity, negative = inhibition: at the top concentration.
Sequence of Cytochrome P450 2C9 (Homo sapiens) (P11712 whole entry, looked up): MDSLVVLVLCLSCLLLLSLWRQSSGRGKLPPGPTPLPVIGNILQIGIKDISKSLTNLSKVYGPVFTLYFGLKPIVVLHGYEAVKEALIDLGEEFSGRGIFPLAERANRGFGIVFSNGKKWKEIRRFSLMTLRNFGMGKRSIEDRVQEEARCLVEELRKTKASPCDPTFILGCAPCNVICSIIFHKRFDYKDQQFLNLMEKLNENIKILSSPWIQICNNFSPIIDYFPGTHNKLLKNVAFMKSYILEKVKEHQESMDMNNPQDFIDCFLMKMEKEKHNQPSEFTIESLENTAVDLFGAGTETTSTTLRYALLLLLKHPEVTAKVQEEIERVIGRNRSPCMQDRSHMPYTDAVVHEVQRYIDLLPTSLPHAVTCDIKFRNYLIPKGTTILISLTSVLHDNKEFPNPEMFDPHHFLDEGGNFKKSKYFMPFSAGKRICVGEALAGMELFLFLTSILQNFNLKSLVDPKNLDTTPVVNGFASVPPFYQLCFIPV
With `COc1cccc(-c2nc(NCc3cnc(C)cn3)c3ccccc3n2)c1`, the “activity, negative = inhibition” value was 0.563% [at 2.29 µM].
Regarding `O=C(O)CCSC1=NCCN1`, the activity, negative = inhibition is 2.01% [at 11.4 µM].
In the case of `COc1cccc(-c2nccc(NC3CCNCC3)n2)c1`, the activity, negative = inhibition is 9.19% [at 2.29 µM].
The same measure, in the same setting: in the case of `NNC(=O)c1ccc[n+](CCc2ccccc2)c1` it was -1.12% [at 11.4 µM].
The term AC50 denotes the concentration giving half of the maximal activity seen. For `O=c1c(-c2cccc(F)c2)nc2cncnc2n1Cc1ccccc1Cl`, the concentration at half-maximal activity (AC50) is 7.94 µM (active).
In the case of `O=C(c1ccc(COc2ccc(F)cc2)o1)n1cccn1`, the AC50 is 17.8 µM (active).
Still for that read-out and setting: under `O=C(CSc1nc2ccccc2s1)NNC(=S)Nc1ccc(Br)cc1` stands 5.01 µM (active); under `Cc1cc(/C=N/n2cnnc2)c(C)n1-c1ccc(OCc2ccccc2F)cc1`, 4.47 µM (active).
Regarding `O=C(O)c1ccccc1C(=O)Nc1nccs1`, the “activity, negative = inhibition” value is -17.5%.
On to `O[C@@H](c1ccccc1)C1CCN(CCc2ccccc2)CC1`, for which the “activity, negative = inhibition” value was -14.1%.
For the molecule `CCN1CCN(CC(=O)N2c3ccccc3CC2C)CC1` (stereo unspecified), the “activity, negative = inhibition” value was -5.36%.
Regarding `Cn1c(=O)c(-c2ccc(F)cc2)nc2cncnc21`, the “activity, negative = inhibition” value is 7.67%.
Take `COC(=O)N1CCC2(CC1)CN(c1ccccc1)C2`: the “activity, negative = inhibition” value was -14%.
In the case of `COc1ccccc1NC(=O)[C@H](COCc1ccccc1)NC(=O)OC(C)(C)C`, the AC50 is 7.94 µM (active).
Take `COc1ccc(N2CCN(C(=S)Nc3cc(C)cc(C)c3)CC2)cc1`: the “activity, negative = inhibition” value is -13.1%.
On to `Cc1ccnc(NS(=O)(=O)c2ccc(N=[N+]=[N-])cc2)n1`, for which the activity, negative = inhibition was -7.68% [at 11.4 µM].
The same measure, in the same setting: under `Cc1noc(C)c1C(=O)N1CCC[C@@]2(CCN(Cc3cc(C(F)(F)F)cc(C(F)(F)F)c3)C2)C1` stands 15.9%.
As for `C[C@@H](N1CCOCC1)[C@@](O)(c1ccccc1)c1ccccn1`, the activity, negative = inhibition was 16.5% [at 11.4 µM].
On to `CCOC(=O)n1c(=O)n(Cc2ccccc2Cl)c2ccccc21`, for which the half-maximal activity concentration (AC50) is 8.91 µM (active).
In the case of `NOCC(=O)O`, the “activity, negative = inhibition” value is -0.0818%.
For the molecule `O=C(O)c1ccc(Oc2nc3ccccc3s2)cc1`, the “activity, negative = inhibition” value is -27% [at 11.4 µM].
Turning to `Clc1ccc(COc2ccccn2)cc1Cl`, the AC50 result is “inactive”.
As for `CN=c1nc(-c2ccccc2)n(-c2ccccc2)s1`, the concentration at half-maximal activity (AC50) was 2 µM (active).
For the molecule `[N-]=[N+]=NC[C@@H]1O[C@@H](n2cnc3c(N)ncnc32)[C@@H]2O[C@@H]21`, the activity, negative = inhibition was 2.07% [at 11.4 µM].
Consider `CCN1CCN(CCCNC(=O)c2cc3cc4ccc(OC)cc4nc3o2)CC1`, for which the “activity, negative = inhibition” value was 6.59%.
The same measure, in the same setting: in the case of `O=C1CC(N2CCN(CCc3ccccn3)CC2)C(=O)N1c1ccc(Cl)cc1` (stereo unspecified) it was -8.6%.
For the molecule `COc1cccc(-c2nc(NCc3ccccc3)c3ccccc3n2)c1`, the half-maximal activity concentration (AC50) was 1.26 µM (active).
As for `CCOC(=O)c1cc2sc(C)cc2n1CCCN1C(=O)c2ccccc2C1=O`, the half-maximal activity concentration (AC50) was 3.55 µM (active).
As to `COc1ccc(Oc2nccc(-c3ccc(F)cc3)c2C#N)cc1`, the “activity, negative = inhibition” value is -16.3%.
Turning to `CCn1c2ccccc2c2cc(NS(=O)(=O)c3ccccc3C)ccc21`, the AC50 was 0.891 µM (active).
For the molecule `Cc1ccc(C)c(N(CC(=O)NC2CCCC2)C(=O)c2cc3cc4cccc(C)c4nc3s2)c1`, the AC50 is 0.447 µM (active).
For `C/C(=N\[N+](C)(C)C)c1ccc(C)c(C)c1`, the activity, negative = inhibition was 13% [at 11.4 µM].
As for `O=c1nc(N2CCOCC2)ccn1-c1nc(-c2ccccc2)oc1-c1ccccc1`, the AC50 is 4.47 µM (active).
For `Cc1cccc(CNc2ncnc3ccc(-c4cccnc4)cc23)c1`, the activity, negative = inhibition is -11.3% [at 2.29 µM].
Take `CCCc1cc2c(n1Cc1cc(F)cc(F)c1)C(C)C1CN(C(=O)c3ccccc3)C(C)(C(=O)OC)C21` (stereo unspecified): the concentration at half-maximal activity (AC50) was 6.31 µM (active).
Turning to `O=C1C=C(NCCc2cc(Br)c(O)c(Br)c2)C(=O)c2ncccc21`, the AC50 is 1.58 µM (active).
As for `Cc1cc2ccc(OC(=O)c3ccc(N=C(N)N)cc3)cc2oc1=O`, the activity, negative = inhibition was 3.7% [at 11.4 µM].
Consider `COc1ccccc1-c1nc(N(C)C)c2ccccc2n1`, for which the activity, negative = inhibition was -2.29% [at 2.29 µM].
With `Clc1cc2c(c(CSC3=NCN(CC4CC4)CN3)c1)OCOC2`, the “activity, negative = inhibition” value was 9.58% [at 11.4 µM].
For `O=C(c1ccccc1)c1ccc(OCCn2cnc3ccccc3c2=O)cc1`, the half-maximal activity concentration (AC50) is 2.82 µM (active).
Turning to `COc1cccc(-c2nc(NC3CCNCC3)c3ccccc3n2)c1`, the activity, negative = inhibition was 11.6% [at 2.29 µM].
In the case of `O=S(=O)(NCc1cccnc1)c1ccc(Cl)nc1`, the “activity, negative = inhibition” value is -12.7%.
For the molecule `Cc1ccc(S(=O)(=O)N2CCN(Cc3ccccc3C(F)(F)F)CC2)cc1`, the half-maximal activity concentration (AC50) is 39.8 µM (active).
With `CO[C@H]1COC(=O)C/C=C\[C@@H](C)COC(=O)[C@@H](CCSC)NC(=O)C/C=C\[C@@H]1C`, the activity, negative = inhibition is -2.93% [at 11.4 µM] and 12.5% [at 11.4 µM].
For `Cc1cc(C)c2c(SCc3ccc(Cl)cc3Cl)nc(N)nc2n1`, the “activity, negative = inhibition” value was -3.34% [at 11.4 µM].
For the molecule `COc1ccc(S(=O)(=O)N(CCc2ccccc2)CC(=O)N2CCOCC2)cc1`, the “activity, negative = inhibition” value is -22.5%.
